Structures are written as SMILES. Inconclusive results are not listed. Active and inactive are the calls of the source. The call rests on the fitted dose curve; in most records, active means well fitted curve in the direction sought with a large enough effect; inconclusive means small, poorly fitted or top-dose-only effect, or another doubt; inactive means no such curve, though single readings can be large; an effect the other way counts as inactive or inconclusive.

Experimental findings from PubChem BioAssay (NCATS) are described below.

Assay [1] in a line: qHTS of pediatric cancer cell lines to identify multiple opportunities for drug repurposing: Primary screen for BT-37 cells (AID 1347094). Further: potency means the concentration at half of the fitted maximal effect. A digest of the protocol:
(§1)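 500-1,000 cells/well; 5 h pre-incubation 37 °C/5% CO2; compound pinned; 48 h; CellTiter-Glo, 15 min RT; luminescence. MIPE 11-pt from 0.78 nM, NPC 8-pt from 0.59 nM final. Bortezomib 2.3 µM final as positive control.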

Assay [2] can be described thus: qHTS of pediatric cancer cell lines to identify multiple opportunities for drug repurposing: Primary screen for NB-EBc1 cells (AID 1347095). The method in brief: as §1
(In general: In qHTS, concentration-response curves come from the screen itself.)

The nature of assay [3]: qHTS of pediatric cancer cell lines to identify multiple opportunities for drug repurposing: Primary screen for U-2 OS cells (AID 1347096). Further: nearly all actives have a fitted effect of over 50% in size. Further: potency means the concentration at half of the fitted maximal effect. The method in brief: (§2)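 Cells (500-1,000/well) in growth media were settled 5 h at 37 degrees C, then given compounds for 48 h. Viability was read as CellTiter-Glo luminescence. Primary runs used MIPE at 11 points (0.78 nM-46 µM) and NPC at 8 points (0.59 nM-46 µM); follow-ups used 11 points.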

Assay [4] is described as follows: qHTS of pediatric cancer cell lines to identify multiple opportunities for drug repurposing: Primary screen for SK-N-SH cells (AID 1347098). Further: nearly all actives have a fitted effect of over 65% in size. Further: potency means the concentration at half of the fitted maximal effect. The method in brief: (§3)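 Cells (500-1,000/well) rested 5 h, then received compounds for 48 h; metabolically active cells were measured by CellTiter-Glo luminescence. Final concentrations spanned up to 46 µM (MIPE, 11-point) or 0.59 nM-46 µM (NPC, 8-point) in primary screens, 11-point in follow-ups.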

Assay [5] in a line: qHTS of pediatric cancer cell lines to identify multiple opportunities for drug repurposing: Primary screen for NB1643 cells (AID 1347099). Further: nearly all actives have a fitted effect of over 50% in size. Further: potency means the concentration at half of the fitted maximal effect. A digest of the protocol:
as §1

The nature of assay [6]: qHTS of pediatric cancer cell lines to identify multiple opportunities for drug repurposing: Primary screen for LAN-5 cells (AID 1347100). The method in brief:
as §2

Assay [7] in a line: qHTS of pediatric cancer cell lines to identify multiple opportunities for drug repurposing: Primary screen for BT-12 cells (AID 1347101). Further: nearly all actives have a fitted effect of over 25% in size. Further: potency means the concentration at half of the fitted maximal effect. The method in brief:
as §3

Assay [8] is described as follows: qHTS of pediatric cancer cell lines to identify multiple opportunities for drug repurposing: Primary screen for Rh18 cells (AID 1347102). Further: nearly all actives have a fitted effect of over 65% in size. Further: potency means the concentration at half of the fitted maximal effect. The method in brief:
as §2

Assay [9] is described as follows: qHTS of pediatric cancer cell lines to identify multiple opportunities for drug repurposing: Primary screen for OHS-50 cells (AID 1347103). Further: nearly all actives have a fitted effect of over 40% in size. Further: potency means the concentration at half of the fitted maximal effect. A digest of the protocol: as §3
A short description of assay [10]: qHTS of pediatric cancer cell lines to identify multiple opportunities for drug repurposing: Primary screen for RD cells (AID 1347104). Further: nearly all actives have a fitted effect of over 55% in size. Further: potency means the concentration at half of the fitted maximal effect. A digest of the protocol:
as §1

Assay [11] is described as follows: qHTS of pediatric cancer cell lines to identify multiple opportunities for drug repurposing: Primary screen for MG 63 (6-TG R) cells (AID 1347105). Further: nearly all actives have a fitted effect of over 50% in size. Further: potency means the concentration at half of the fitted maximal effect. The method in brief:
as §1

A short description of assay [12]: qHTS of pediatric cancer cell lines to identify multiple opportunities for drug repurposing: Primary screen for control Hh wild type fibroblast cells (AID 1347106).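 Further: series mostly up to about 46 µM; a drop in luminescence marks cytotoxicity and a rise apparent proliferation; nearly all actives have a fitted effect of over 55% in size.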 The method in brief: as §2
Assay [13] can be described thus: qHTS of pediatric cancer cell lines to identify multiple opportunities for drug repurposing: Primary screen for Rh30 cells (AID 1347107). Further: nearly all actives have a fitted effect of over 75% in size. Further: potency means the concentration at half of the fitted maximal effect. The method in brief:
as §2

Assay [14] can be described thus: qHTS of pediatric cancer cell lines to identify multiple opportunities for drug repurposing: Primary screen for Rh41 cells (AID 1347108). Further: nearly all actives have a fitted effect of over 70% in size. Further: potency means the concentration at half of the fitted maximal effect. A digest of the protocol:
as §1

Assay [15] is described as follows: qHTS of pediatric cancer cell lines to identify multiple opportunities for drug repurposing: Primary screen for Saos-2 cells (AID 1347097). Further: potency means the concentration at half of the fitted maximal effect; nearly all actives have a fitted effect of over 40% in size. The conditions noted are these: Saos-2 viability, CellTiter-Glo ATP luminescence, 48 h. A digest of the protocol: as §1
Assay [16] in a line: qHTS of pediatric cancer cell lines to identify multiple opportunities for drug repurposing: Confirmatory screen for NB1643 cells (AID 1347109). Further: potency means the concentration at half of the fitted maximal effect; nearly all actives have a fitted effect of over 45% in size. Conditions: NB1643 neuroblastoma cell viability. A digest of the protocol: as §2
Assay [17] is described as follows: qHTS of pediatric cancer cell lines to identify multiple opportunities for drug repurposing: Confirmatory screen for A673 cells (AID 1347110).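 Further: potency means the concentration at half of the fitted maximal effect; cells exposed to compound for 48 h before the viability read; nearly all actives have a fitted effect of over 65% in size.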 Conditions: A673 Ewing sarcoma cell viability. The method in brief:
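Forty-eight-hour viability assay. Follow-up compounds ran at 11-point dilutions; positive control bortezomib at 2.3 uM final, neutral control DMSO.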

A short description of assay [18]: qHTS of pediatric cancer cell lines to identify multiple opportunities for drug repurposing: Confirmatory screen for SK-N-MC cells (AID 1347111).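 Further: potency means the concentration at half of the fitted maximal effect; cells exposed to compound for 48 h before the readout; nearly all actives have a fitted effect of over 70% in size.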 The conditions noted are these: SK-N-MC cell viability. A digest of the protocol:
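Metabolically active cells were quantified by ATP-dependent luminescence (CellTiter-Glo, 15 min at room temperature) following 48 h treatment. Cells had been plated at 500-1,000 per well and settled for 5 h beforehand.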

The nature of assay [19]: qHTS of pediatric cancer cell lines to identify multiple opportunities for drug repurposing: Confirmatory screen for BT-12 cells (AID 1347112). Further: potency means the concentration at half of the fitted maximal effect; nearly all actives have a fitted effect of over 55% in size. The conditions noted are these: BT-12 rhabdoid tumor cells, viability. The method in brief:
as §2

The nature of assay [20]: qHTS of pediatric cancer cell lines to identify multiple opportunities for drug repurposing: Confirmatory screen for LAN-5 cells (AID 1347113). Further: potency means the concentration at half of the fitted maximal effect; nearly all actives have a fitted effect of over 65% in size. Conditions: LAN-5 neuroblastoma cell viability. The method in brief: as §2

Consider `CCCSP(=O)(OCC)SCCC`, for which the Potency result in [1], in [3], in assay [4], in assay [5], in assay [7] and in assay [8] was “inactive” each time. Further, the Potency result in [9], in [10], in assay [11], in assay [13] and in assay [14] was “inactive” in each case. In addition, the call in assay [2], in assay [6] and in [12] was inactive.
Take `C[CH2][Hg][S]c1ccccc1C(=O)O`: the Potency in [1] is 12.3 µM (active); in assay [3] it was 6.68 µM (active); in [15], 841 nM (active); in assay [4] it was 3.07 µM (active); in assay [5] it was 2.37 µM (active); in assay [7], 3.47 µM (active). Besides, the Potency is 4.73 µM (active) in assay [8]; 3.89 µM (active) in assay [9]; 4.73 µM (active) in assay [10]; 2.66 µM (active) in assay [11]; 2.66 µM (active) in assay [13]; 2.37 µM (active) in [14]. For the same compound, the Potency in [16] was 2.93 µM (active); in assay [17], 7.37 µM (active); in assay [18], 2.93 µM (active); in assay [19], 6.57 µM (active); in [20], 4.65 µM (active). The result in assay [12] was inactive.
